According to PubChem BioAssay AID624330 (Southern Research Specialized Biocontainment Screening …, 2012):
Out of some 340,000 compounds screened, about 2,100 (0.62%) were called active.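 How the source made its calls: active means first-screen hits whose inhibition reached a set limit at any dose in the follow-up dose series; inconclusive means inhibition above the set first-screen limit but never retested; inactive means the rest.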 These entries were drawn from the full list. Results with a measured potency or affinity are listed apart.

Each compound was assayed against Rac GTPase-activating protein 1 (Homo sapiens) (UniProt Q9H0H5) (assay: blockers of MgcRacGAP-driven Rac1 GTP hydrolysis – biochemical, ADP Hunter fluorescence, primary and confirmatory, confirmation (AID 624330;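 further: fluorescence reports GDP produced by GAP-driven GTP hydrolysis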)). Settings: MgcRacGAP-stimulated Rac1 GTP hydrolysis, at 30 µM, stronger effect = higher value, GST-tagged Rac1 F28L mutant substrate.
Rac GTPase-activating protein 1 (Homo sapiens), sequence (Q9H0H5 whole entry, looked up): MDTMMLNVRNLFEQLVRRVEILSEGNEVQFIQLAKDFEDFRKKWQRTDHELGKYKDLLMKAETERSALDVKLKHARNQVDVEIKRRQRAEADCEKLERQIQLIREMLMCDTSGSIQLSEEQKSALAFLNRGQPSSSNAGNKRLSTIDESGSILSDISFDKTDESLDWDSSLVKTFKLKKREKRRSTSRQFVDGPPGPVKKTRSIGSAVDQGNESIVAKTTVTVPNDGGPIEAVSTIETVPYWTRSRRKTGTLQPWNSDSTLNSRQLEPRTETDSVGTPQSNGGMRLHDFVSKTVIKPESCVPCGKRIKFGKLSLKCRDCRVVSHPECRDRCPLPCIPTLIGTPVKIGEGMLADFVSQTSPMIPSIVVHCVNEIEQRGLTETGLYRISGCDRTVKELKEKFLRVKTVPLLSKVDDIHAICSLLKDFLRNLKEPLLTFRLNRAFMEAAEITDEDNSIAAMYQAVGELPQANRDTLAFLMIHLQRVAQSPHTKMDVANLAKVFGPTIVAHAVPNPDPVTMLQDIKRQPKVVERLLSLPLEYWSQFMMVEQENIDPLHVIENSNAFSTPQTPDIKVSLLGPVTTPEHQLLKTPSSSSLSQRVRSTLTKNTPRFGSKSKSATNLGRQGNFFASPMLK

inhibition, inactive:
O=C(COC(=O)c1cc(S(=O)(=O)N2CCOCC2)ccc1Cl)NCc1ccccc1 -0.98%
O=C(COC(=O)/C=C/c1ccc([N+](=O)[O-])cc1)Nc1ccc2[nH]c(=O)[nH]c2c1 8.57%
COc1ccc(Br)cc1CN(C)CC(=O)NCCc1ccc(S(N)(=O)=O)cc1 -1.98%
COc1ccc(Br)cc1CN(C)CC(=O)NCc1ccc(F)cc1 30.8%
COc1cccc(CNS(=O)(=O)c2ccc(N3CCCC3=O)cc2)c1 1.52%
Cc1ccccc1NC(=O)c1cccc(S(=O)(=O)N2CCCCC2)c1 3.86%
CC(C)C(O)(CC#CCN1CCCC1)c1ccccc1 (stereo not given) 6.41%
CCn1cc(CN2CCC(C(=O)Nc3cccc(-c4cccc(OC)c4)c3)CC2)c(C)n1 4.15%
Cc1ccc(OCCOC(=O)Cn2nc(C)c([N+](=O)[O-])c2C)cc1 7.43%
Cc1cccc(C)c1OCC(O)CN1CCN(c2ccccc2)CC1 (stereo not given) 4.36%
Cc1cccc(C(=O)Oc2ccc(/C=N/NC(=O)Cc3ccc([N+](=O)[O-])cc3)cc2)c1 1.03%
O=C(Oc1ccc(/C=N/n2cnnc2)cc1)c1cccc([N+](=O)[O-])c1 13.5%
CC1=NNC(=O)C1CC(=O)N/N=C/C(C)=C/c1ccccc1 (stereo not given) 13.2%
Cn1c(=O)c2c(nc(CN3CCCCC3)n2CCc2ccccc2)n(C)c1=O 18.6%
Cc1ccc(OCC(=O)N2CCN(S(=O)(=O)c3ccccc3[N+](=O)[O-])CC2)cc1 5.54%
CN(NC(=O)Nc1ccc(Cl)cc1)c1ncc(C(F)(F)F)cc1Cl 7.17%
C=CCOc1ccc(/C=N/NC(=O)C(C)Sc2ccccn2)cc1OC (stereo not given) 6.97%
COC(=O)c1ccc(/C=N/NC(=O)CC(=O)NC2CCCCC2)cc1 -3.55%
CCCOc1ccc(/C=N/NC(=O)C(C)Sc2ccccn2)cc1OCC (stereo not given) 9.98%
Cc1ccc(/C=N/NC(=O)NN(C)c2ncc(C(F)(F)F)cc2Cl)cc1 4.41%
COc1ccc(/C=N/NC(=O)CC(=O)NC2CCCCC2)cc1 6.51%
COc1ccc(/C=N/NC(=O)CCCC(=O)NC2CCCCC2)cc1 2.54%
COc1cc(/C=N/NC(=O)CCC(=O)NC2CCCCC2)ccc1C 9.37%
CCS(=O)(=O)N1CCC(C(=O)Nc2cc(Cl)ccc2O)CC1 6.74%
Cn1cc(CN2CCCC(C(=O)c3nccn3C)C2)c(-c2cccc(Cl)c2)n1 (stereo not given) 0.46%
